Assay results published in PubChem BioAssay.
The source made the active and inactive calls. How the calls were made is not given here.

target: Pantothenate synthetase (Mycobacterium tuberculosis (strain ATCC 25618 / H37Rv)) (UniProt P9WIL5); assay: Recombinant Mtb pantothenate synthetase (PanC) inhibitors, coupled enzyme, confirmatory (AID 375); details: coupled enzyme assay; at 10 µM, hits give high values;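 further: 0% = full reaction with vehicle and 100% = no enzyme background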
Sequence (P9WIL5 whole entry, looked up): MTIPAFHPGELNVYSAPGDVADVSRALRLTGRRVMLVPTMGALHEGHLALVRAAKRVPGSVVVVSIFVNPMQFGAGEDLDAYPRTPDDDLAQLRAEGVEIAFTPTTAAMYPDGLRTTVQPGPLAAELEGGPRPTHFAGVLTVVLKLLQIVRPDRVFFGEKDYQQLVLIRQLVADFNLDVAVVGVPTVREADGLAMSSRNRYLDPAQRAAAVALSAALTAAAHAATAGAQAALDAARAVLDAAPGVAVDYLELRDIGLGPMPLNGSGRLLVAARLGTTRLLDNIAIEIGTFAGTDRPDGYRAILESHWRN

| Structure (SMILES) | inhibition |
| --- | --- |
| CCS(=O)(=O)NCCc1cc2c(OC)ccc(OC)c2[nH]c1=O | 3% (inactive) |
| O=C(O)Cn1cc2c(n1)CCCC2 | 0% (inactive) |
| COc1ccc(CCN2CC(O)=C(c3nc4ccccc4c(=O)[nH]3)C2=N)cc1OC | 0% (inactive) |
| CC(=O)N1CCN(C(=O)COc2ccc(Br)cc2)CC1 | 0% (inactive) |
| CCOC(=O)N1CCN(CC(=O)Nc2cc(C)nn2-c2nc3ccccc3s2)CC1 | 0% (inactive) |
| Cc1cccc(NCc2ccccc2O)c1 | 3% (inactive) |
